Compounds without any hit were thinned out: in the full panel of roughly 83,000, 20% have a hit.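 Growth was measured after 48 h exposure to one concentration of compound in 96-well plates. Values under 10 count as active.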 Active and inactive are the calls of the source.
Each compound was assayed on NCI-H226 lung (assay: NCI-60 one-dose screen, 48 h (100 = growth as untreated, 0 = no growth, -100 = all killed)). Conditions: 10 µM.
Description: Growth inhibition of the NCI-H226 human Non-Small Cell Lung tumor cell line is measured as a screen for anti-cancer activity. Cells are grown in 96 well plates and exposed to the test compound for 48 hours. Compounds are tested at a single concentration, which is 10^-5 M for most compounds. The reported endpoint is percent growth (GI% or GIPRCNT), where numbers from 0 - 100% represent growth inhibition, and numbers from -100% - 0 represent cell death. For example, a value of 40 represents 60% growth inhibition. A value of 0 means no net growth occurred over the course of the experiment. A value of -40 indicates 40% of cells at the beginning of the experiment died by the end of the experiment. A value of -100 means all cells are dead at the end of the experiment.
NCI-60 Human Tumor Cell Lines Screen was performed using the standard one-dose NCI protocol, which is described in more detail at https://dtp.cancer.gov/discovery_development/nci-60/default.htm.
Compounds with GIPRCNT values below 10 were considered active. Activity score was based on GIPRCNT using the following formula: […]
Score is 0 for GIPRCNT values of 100 or above, 50 for GIPRCNT values of 0, and 100 for GIPRCNT values of -100.

Row | SMILES | growth
1 | O=C(NC([Se])=NC1CCCCC1)c1ccc2c(c1)OCO2 | 85.6% (inactive)
2 | CC[C@]12C=CCN3CC[C@@]4(c5ccc(OC)cc5N(C)[C@H]4[C@@](O)(C(=O)OC)[C@@H]1OC(=O)CCCC[P+](c1ccc(OC)cc1)(c1ccc(OC)cc1)c1ccc(OC)cc1)[C@@H]32 | -63.6% (active)
3 | COC(=O)c1ccc(-n2cc(CCCN(CCNc3ccnc4cc(Cl)ccc34)C(=O)CCC(=O)O[C@@H]3O[C@@H]4OC5(C)CC[C@H]6[C@H](C)CC[C@@H]([C@H]3C)[C@@]46OO5)nn2)cc1 | 48.4% (inactive)
4 | COCCOCCOCCOc1ccc(-n2cc(CCCN(CCNc3ccnc4cc(Cl)ccc34)C(=O)CCC(=O)O[C@@H]3O[C@@H]4OC5(C)CC[C@H]6[C@H](C)CC[C@@H]([C@H]3C)[C@@]46OO5)nn2)cc1 | 53.5% (inactive)
5 | O=C(/C=C/c1cccc(Br)c1)c1nc2ccccc2n1Cc1ccc(Br)cc1 | -67.7% (active)
6 | O=C(/C=C/c1ccc(Br)cc1)c1nc2ccccc2n1Cc1ccc(Br)cc1 | -70.1% (active)
7 | O=C(/C=C/c1cccc(Br)c1)c1nc2ccccc2n1Cc1ccc(F)cc1 | 14.5% (inactive)
8 | C[C@H]1[C@@H](CC(=O)N[C@@H](Cc2coc3ccccc23)B(O)O)O[C@@H]2OC3(C)CC[C@H]4[C@H](C)CC[C@@H]1[C@@]24OO3 | -28.1% (active)
9 | C#CC[Se]C(=O)c1ccc2n[se]nc2c1 | 23% (inactive)
10 | O=C(/C=C/c1ccc(F)cc1)c1nc2ccccc2n1Cc1ccc(F)cc1 | -35.7% (active)
11 | O=C([Se]C1C=CCCC1)c1ccc(C(=O)[Se]C2C=CCCC2)s1 (stereo not given) | -42.9% (active)
12 | COc1cc2cc(C(=O)N3C[C@@H](CCl)c4c3cc(OC(=O)N3CCN(C)[C@@H]5CSSC[C@@H]53)c3ccccc43)[nH]c2c(OC)c1OC | -26.1% (active)
13 | CN(C)CCc1cn(C2CCC2)c2cccc(O)c12 | 69.6% (inactive)
14 | CCC[Se]C(=O)c1ccc(C(=O)[Se]CCC)s1 | -50.9% (active)
15 | O=C(/C=C/c1ccco1)c1nc2ccccc2n1Cc1ccc(F)cc1 | 77.9% (inactive)
16 | CC[C@]12C=CCN3CC[C@@]4(c5ccc(OC)cc5N(C)[C@H]4[C@@](O)(C(=O)OC)[C@@H]1OC(=O)CCCC[P+](C1CCCCC1)(C1CCCCC1)C1CCCCC1)[C@@H]32 | -22% (active)
17 | C=CC[Se]C(=O)c1ccc(C(=O)[Se]CC=C)s1 | -40.1% (active)
18 | O=C(NCCCCC(c1ccc(F)cc1)c1ccc(F)cc1)Nc1ccc([N+](=O)[O-])c(C(F)(F)F)c1 | 0.603% (active)
19 | COP(=O)(CC(F)(F)C(F)(F)F)OC | -55.6% (active)
20 | CC1=C(C=O)C2=C(C)C3(CC3)[C@@](C)(O)C(=O)C2=C1 | 45.9% (inactive)

Row | SMILES | growth
21 | COC(=O)C[C@](O)(CCC(C)C)C(=O)O[C@H]1C(OC)=C[C@@]23CCCN2CCc2cc4c(cc2[C@@H]13)OCO4 | -20.4% (active)
22 | O=C(/C=C/c1ccc(F)cc1)c1nc2ccccc2n1Cc1ccc(Br)cc1 | -66.2% (active)
23 | Cc1c2oc3c(C)ccc(C(=O)N[C@@H]4C(=O)N[C@H](C(C)C)C(=O)N5CCC[C@H]5C(=O)N(C)CC(=O)N(C)[C@@H](C(C)C)C(=O)OC4C)c3nc-2c(C(=O)N[C@@H]2C(=O)N[C@H](C(C)C)C(=O)N3CC(=O)C[C@H]3C(=O)N(C)CC(=O)N(C)[C@@H](C(C)C)C(=O)OC2C)c(N)c1=O (stereo not given in full) | -4.29% (active)
24 | C[C@H]1[C@H](OC(=O)CCC(=O)N(CCCc2cn(-c3ccc(C#N)cc3)nn2)CCNc2ccnc3cc(Cl)ccc23)O[C@@H]2OC3(C)CC[C@H]4[C@H](C)CC[C@@H]1[C@@]24OO3 | 60.3% (inactive)
25 | CC[C@]12C=CCN3CC[C@@]4(c5ccc(OC)cc5N(C)[C@H]4[C@@](O)(C(=O)OC)[C@@H]1OC(=O)CCC[P+](c1ccc(F)cc1)(c1ccc(F)cc1)c1ccc(F)cc1)[C@@H]32 | 46.9% (inactive)
26 | C[C@H]1[C@H](OC(=O)CCC(=O)Nc2cnccn2)O[C@@H]2OC3(C)CC[C@H]4[C@H](C)CC[C@@H]1[C@@]24OO3 | 74.8% (inactive)
27 | N#C[Se]CC(=O)Nc1cccc(C(F)(F)F)c1 | -37.7% (active)
28 | CC12OOC(C)(OO1)C2CCC(=O)OCCNc1ccnc2cc(Cl)ccc12 (stereo not given) | 98% (inactive)
29 | CCOP(=O)(OCC)C(NC(C)=O)C(=O)SCCN (stereo not given) | 106% (inactive)
30 | O=C(/C=C/c1ccc(Cl)cc1)c1nc2ccccc2n1Cc1ccc(F)cc1 | 36.6% (inactive)
31 | C#CC[Se]C(=O)c1ccc(C(=O)[Se]CC#C)s1 | 76.5% (inactive)
32 | CC1=C(CCC=O)C2=C(C)C3(CC3)[C@@](C)(O)C(=O)C2=C1 | -61.5% (active)
33 | C=CCN=C([Se])NC(=O)c1ccc2c(c1)OCO2 | 119% (inactive)
34 | CC1=C(CCC=NNC(N)=O)C2=C(C)C3(CC3)[C@@](C)(O)C(=O)C2=C1 | -71.7% (active)
35 | COC(=O)C[C@](O)(CCC(C)C)C(=O)O[C@@H]1C(OC)=C[C@]23CCCN2CCc2cc4c(cc2[C@H]13)OCO4 | -55.1% (active)
36 | CC[C@]12C=CCN3CC[C@@]4(c5ccc(OC)cc5N(C)[C@H]4[C@@](O)(C(=O)OC)[C@@H]1OC(=O)CCC[P+](C1CCCCC1)(C1CCCCC1)C1CCCCC1)[C@@H]32 | -20% (active)
37 | CC12OOC(C)(OO1)C2CCC(=O)NCCNc1ccnc2cc(Cl)ccc12 (stereo not given) | 93.7% (inactive)
38 | COc1cc2cc(C(=O)N3C[C@@H](CCl)c4c3cc(OC(=O)N3CCN(C(=O)CCC(=O)N5CCN(C)CC5)[C@@H]5CSSC[C@@H]53)c3ccccc43)[nH]c2c(OC)c1OC | -11.6% (active)
39 | CC12CCC3(CCC(=O)NCCCNc4ccnc5cc(Cl)ccc45)[C@@](C)(OO[C@]3(C)O1)O2 | 0.706% (active)
40 | CC[C@]12C=CCN3CC[C@@]4(c5ccc(OC)cc5N(C)[C@H]4[C@@](O)(C(=O)OC)[C@@H]1OC(=O)CCC[P+](c1ccc(C)cc1)(c1ccc(C)cc1)c1ccc(C)cc1)[C@@H]32 | -77.4% (active)
